# Screening results from PubChem BioAssay.
# rCAG RNA binder: binds r(CAG) RNA repeats. r(CAG) RNA repeat, TO-PRO-1 dye displacement fluorescence. inhibition, % at 3 µM. AID 651821. 370,000 tested, 1.3% active;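 active means inhibition above the plate cutoff, the mean of all test compounds on that plate plus 3 SD, cut at about 35% in these data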;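 further: 0% = DMSO alone and 100% = 100 µM mitoxantrone as full dye displacement; higher means more dye released from RNA so lower well fluorescence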
# ABHD5 PLIN5 PPI: blocks binding of human ABHD5 to perilipin-5; 360,000 tested, 0.78% active; inhibition, % at 4 µM; AID 602281; Split G. princeps luciferase complementation, luminescence, 4 h; Q00G26+Q8WTS1;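 active means inhibition above the mean inhibition across every tested compound plus 3 SD, cut at about 22% in these data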;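 further: 0% = DMSO only wells and the 100% control is not disclosed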
# PRMT1 FP inh: blocks human protein arginine methyltransferase 1; Q99873; recombinant PRMT1, activity-based probe fluorescence polarization; inhibition, % at 2.79 µM; 370,000 tested, 1.3% active;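 active means inhibition above about 21% made by adding two undisclosed values, limit read from the data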
# TLR4 MyD88 comp: TLR4-MyD88 interaction inhibition in cells; O00206+Q99836; HeLa CL3-4 TLR4/MyD88 BLA complementation, FRET ratio; inhibition, % at 8.4 µM; 200,000 tested, 0.18% active; AID 861; in the data active means inhibition above about 25%;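 further: 0% = vehicle and 100% = reference inhibitor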
# NOD2-RIPK2 inh: NOD2-RIPK2 protein interaction inhibition; 360,000 tested, 0.38% active; O43353; CHO BLA complementation NOD2-RIPK2, CCF4 ratio; AID 624267; inhibition, % at 4.98 µM; in the data active means inhibition above about 21%;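 further: 0% = vehicle only and 100% = reference blocker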
# TLR9-MyD88 block: TLR9-MyD88 interaction inhibition; Q9NR96+Q99836; CHO BLA complementation TLR9-MyD88, CCF4 FRET ratio; inhibition, % at 4.98 µM; 340,000 tested, 0.21% active;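 active means inhibition above the mean over all tested compounds plus 3 SD, cut at about 21% in these data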;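 further: 0% = DMSO only wells and 100% = clavulanate BLA inhibitor control wells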
# Target sequence (Q99836 whole entry, looked up): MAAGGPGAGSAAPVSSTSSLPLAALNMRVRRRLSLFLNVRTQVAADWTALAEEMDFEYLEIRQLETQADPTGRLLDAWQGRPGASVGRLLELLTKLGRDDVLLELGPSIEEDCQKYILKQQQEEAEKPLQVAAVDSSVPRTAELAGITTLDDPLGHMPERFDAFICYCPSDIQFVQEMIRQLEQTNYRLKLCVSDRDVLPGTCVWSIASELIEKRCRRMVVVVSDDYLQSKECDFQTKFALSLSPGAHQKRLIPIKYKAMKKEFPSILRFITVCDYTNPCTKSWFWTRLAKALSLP
# Target sequence (Q9NR96 whole entry, looked up): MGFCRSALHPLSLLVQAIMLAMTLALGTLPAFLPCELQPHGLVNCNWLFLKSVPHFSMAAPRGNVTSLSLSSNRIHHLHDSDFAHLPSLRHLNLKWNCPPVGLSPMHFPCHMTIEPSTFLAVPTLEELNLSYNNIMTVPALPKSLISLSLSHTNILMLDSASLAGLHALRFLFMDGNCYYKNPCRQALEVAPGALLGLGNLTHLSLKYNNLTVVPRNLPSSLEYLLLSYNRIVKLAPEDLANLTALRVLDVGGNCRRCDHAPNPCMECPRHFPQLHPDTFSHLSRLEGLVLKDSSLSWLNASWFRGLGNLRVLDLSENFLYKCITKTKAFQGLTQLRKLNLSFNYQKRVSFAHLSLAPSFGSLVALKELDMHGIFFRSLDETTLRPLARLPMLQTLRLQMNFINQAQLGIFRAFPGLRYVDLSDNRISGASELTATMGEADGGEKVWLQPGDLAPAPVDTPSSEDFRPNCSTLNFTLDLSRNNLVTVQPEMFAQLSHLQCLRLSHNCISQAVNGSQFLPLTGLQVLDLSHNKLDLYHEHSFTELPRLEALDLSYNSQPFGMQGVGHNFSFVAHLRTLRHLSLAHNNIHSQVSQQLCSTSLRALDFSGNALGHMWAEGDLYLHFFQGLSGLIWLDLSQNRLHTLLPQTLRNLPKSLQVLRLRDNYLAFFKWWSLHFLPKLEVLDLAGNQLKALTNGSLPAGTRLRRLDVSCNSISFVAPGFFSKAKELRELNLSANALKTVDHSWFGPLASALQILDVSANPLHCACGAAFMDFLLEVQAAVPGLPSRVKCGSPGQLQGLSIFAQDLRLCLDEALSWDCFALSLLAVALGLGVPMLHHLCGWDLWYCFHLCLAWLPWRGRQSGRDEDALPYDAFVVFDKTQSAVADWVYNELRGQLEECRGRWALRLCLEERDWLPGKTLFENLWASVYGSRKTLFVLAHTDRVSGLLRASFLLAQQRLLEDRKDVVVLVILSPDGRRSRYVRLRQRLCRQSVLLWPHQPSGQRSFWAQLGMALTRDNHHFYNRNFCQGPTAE
# ABHD5 PLIN5 conf: ABHD5-PLIN5 interaction inhibition, confirmed; shares compounds with ABHD5 PLIN5 PPI; biochemical ABHD5-PLIN5 interaction, luminescence; inhibition, % at 4 µM; 2,200 tested, 67% active; AID 651612; in the data active means inhibition above about 23%;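 further: 0% = DMSO vehicle wells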
# HNF4 counter: active in HNF4 split-luciferase counter-screen for ABHD5-PLIN5 inhibitors | 2,200 tested, 77% active | HNF4 dimerization, luminescence, biochemical | inhibition, % at 4 µM | shares compounds with ABHD5 PLIN5 PPI;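 active means mean inhibition across replicate wells exceeding the computed hit threshold, cut at about 13% in these data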;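 further: light from luciferase halves that rejoin when HNF4 fusion proteins dimerize; 0% = DMSO only wells and the 100% control is not given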
# * = called active by the depositor; · = no result shown. Hits are enriched below; roughly 3.3% of the tested compounds scored in any of these assays.
SMILES,rCAG RNA binder,ABHD5 PLIN5 PPI,PRMT1 FP inh,TLR4 MyD88 comp,NOD2-RIPK2 inh,TLR9-MyD88 block,ABHD5 PLIN5 conf,HNF4 counter
O=S(=O)(/C(=C\c1ccc(C(F)(F)F)cc1)c1nc2ccccc2[nH]1)c1ccccc1,·,86*,·,·,19,-10,101*,96*
C#CC(=O)N(c1cc(OC)ccc1OC)C(C(=O)NC1CCCC1)c1cccs1 (configuration not stated),·,32*,·,24,-3,-8,45*,45*
Cc1ccc(S(=O)(=O)N2CCCCC2)cc1NC(=O)CNC(C)c1ccc(Cl)c(Cl)c1 (configuration not stated),4,-1,2,·,-10,-9,·,·
Cc1nc2cc(NCc3ccccc3O)ccc2n1Cc1ccccc1,7,-1,6,14,6,-9,·,·
Cc1ccc(CN2C(=O)C(=O)c3cc(C)ccc32)cc1,1,30*,0,·,15,5,25*,43*
CCCn1c(CC)nc([N+](=O)[O-])c1S(=O)(=O)c1ccccc1,4,42*,1,2,3,-12,50*,54*
CCN(CC)S(=O)(=O)c1ccc(N2CCc3ccccc3C2)nc1,2,44*,2,·,5,-2,61*,72*
CC1CCC(NC(=O)CCS(=O)(=O)c2ccc3c(c2)CCN3C(=O)C2CC2)CC1 (configuration not stated),-7,5,-3,·,-2,-3,·,·
Cc1ccccc1OCCCN1C(=O)C(=O)c2cccc(C)c21,2,27*,-3,6,6,5,49*,48*
CCCCNC(=O)CCc1nc2cccnc2n1Cc1ccccc1,-8,0,3,·,-6,-5,·,·
O=C(NCc1ccco1)c1ccc2c(c1)C(=O)c1ccccc1-2,10,33*,9,1,2,6,46*,49*
O=C(CCCn1cc([N+](=O)[O-])cn1)NC1CCCCCC1,0,99*,-3,-9,-6,-3,-5,5
CCC1(O)CC(c2ccccc2)=NN1C(=O)c1ccccc1F (configuration not stated),1,-3,-7,·,-1,-7,·,·
C#CC(=O)N(c1ccc(OC)cc1OC)C(C(=O)NC1CCCC1)c1cccs1 (configuration not stated),-7,28*,0,21,2,-10,40*,38*
CNc1c(NS(=O)(=O)c2ccc(Cl)s2)c(=O)oc2ccccc12,5,-2,-2,·,-4,-2,·,·
Cc1ccc(S(=O)(=O)N2CCOCC2)c2nsnc12,-2,-1,-3,4,-5,8,·,·
N#Cc1ccc(C(C(=O)Nc2ccc3c(c2)OCCO3)n2c(=O)c(-c3ccco3)nc3ccccc32)cc1 (configuration not stated),25,31*,3,·,-12,·,32*,8
CCC(C)(C)NC(=O)c1ccc(Sc2nncn2C)c([N+](=O)[O-])c1,-2,3,1,-1,5,-4,·,·
Cc1cc(OCCn2ccnc2)cc(C)c1Cl,-6,-2,5,·,-5,0,·,·
COc1ccc2nc(NC(=O)CNS(=O)(=O)c3cccs3)sc2c1,9,1,1,2,0,1,·,·
Cc1cc(Br)ccc1NC(=O)CN(C)C(=O)C1=COCCO1,-1,-3,-4,·,5,-11,·,·
CCN(CC)c1ccc(-n2c(O)c(C=C3N=c4ccccc4=N3)sc2=S)cc1,4,-2,-1,0,-5,-8,·,·
O=C(Nc1nc2ccccc2s1)c1cc(-c2ccco2)nc2ccccc12,20,27*,9,16,-7,5,22*,14*
CCN(CC)Cc1cc(Nc2c3ccccc3nc3c4ccccc4n(C)c23)cc(CN(CC)CC)c1O,13,27*,45*,·,4,-3,44*,29*
COc1ccc(C(=O)N2CCN(c3cccc(C)c3C)CC2)cc1S(=O)(=O)NC1CC1,-6,-7,-1,·,-2,-6,·,·
SMILES,rCAG RNA binder,ABHD5 PLIN5 PPI,PRMT1 FP inh,TLR4 MyD88 comp,NOD2-RIPK2 inh,TLR9-MyD88 block,ABHD5 PLIN5 conf,HNF4 counter
CCN(CC)CC(C)(C)C(=O)/C=C/c1ccc(/C=C/C(=O)C(C)(C)CN(CC)CC)cc1,0,95*,13,·,84*,21,101*,107*
O=C(/C=C/c1ccnc2ccccc12)c1cccs1,6,63*,-1,7,2,-1,92*,92*
S=c1[nH]nc(-c2ccco2)n1-c1ccccc1Cl,0,-5,0,7,6,-7,·,·
O=C(Nc1cccc2cccnc12)c1ccc2sc([C@@H]3O[C@H](CO)[C@H](O)[C@H](O)[C@H]3O)nc2c1,5,-6,-2,·,-4,·,·,·
N#C/C(=C/c1cccc(O)c1)C(=O)NCc1ccc(Cl)cc1,4,24*,-1,·,9,-6,64*,55*
Cc1ccc(O)c(C(=O)/C=C/c2ccc3c(c2)OCCCO3)c1,7,32*,6,22,-1,13,66*,45*
Cc1ccc(-n2nc(C)c3c(C)c(CCC(=O)Nc4ccc(CN5CCCC5)cc4)c(C)nc32)cc1,0,29*,2,·,9,-4,12,3
CCN1CC(=O)Nc2cc(S(=O)(=O)N3CCOCC3)ccc21,-4,32*,-1,-7,4,1,49*,46*
CCOc1cc(/C=C2\COc3ccccc3C2=O)ccc1OCC(=O)N(C)C,2,61*,3,·,-10,2,77*,69*
Cc1cccc2sc(N(CCCN(C)C)C(=O)CCc3ccccc3)nc12,-3,26*,1,-3,8,-11,20,6
Cc1cc(C(=O)O)cc(S(=O)(=O)Nc2ccccc2C(=O)NC2CC2)c1C,3,-8,-1,·,-4,4,·,·
CCC(=O)NC1=C(Cl)C(=O)C(NC(=O)CC)=C(Cl)C1=O,0,45*,90*,·,23*,11,101*,103*
CC[n+]1c(/C=C2\Sc3ccccc3N2C)ccc2cccc(C)c21,-162,24*,2,15,16,-4,23*,26*
CC(=O)c1cccc(NC(=O)CSCc2ccccc2)c1,4,3,4,-2,-7,-8,·,·
CC(=O)Oc1cccc(NC(=O)c2cccc(C(=O)Nc3cccc(OC(C)=O)c3)c2)c1,1,-3,-1,·,3,-9,·,·
Cc1ccc(O)c(C(=O)C=Cc2ccccc2)c1,2,41*,-2,·,14,0,88*,55*
O=C(C(=Cc1ccccc1)CN1CCCCC1)c1ccccc1,-1,47*,0,·,12,-2,77*,65*
CCN(CC(=O)NCc1cccs1)C(=O)/C=C/c1cccc(Cl)c1Cl,0,1,-1,·,5,1,·,·
